Binding signal data for 1 sequence are collected here from publication PMC7862700, “An all-to-all approach to the identification of sequence-specific readers for epigenetic DNA modifications on cytosine”.

Common to all, as to assay: DAPPL (digital affinity profiling via proximity ligation, sequencing); 10 mM Tris-HCl pH 7.5, 50 mM NaCl, 1 mM DTT, 4% glycerol, room temperature, 30 min; GST-TFs on glutathione beads, 16-mer random dsDNA library, 0.1% formaldehyde crosslink after washing; high values mean tight binding
One experiment concerns the target T1, FEV (Homo sapiens, UniProt Q99581 1-238).
T1 sequence: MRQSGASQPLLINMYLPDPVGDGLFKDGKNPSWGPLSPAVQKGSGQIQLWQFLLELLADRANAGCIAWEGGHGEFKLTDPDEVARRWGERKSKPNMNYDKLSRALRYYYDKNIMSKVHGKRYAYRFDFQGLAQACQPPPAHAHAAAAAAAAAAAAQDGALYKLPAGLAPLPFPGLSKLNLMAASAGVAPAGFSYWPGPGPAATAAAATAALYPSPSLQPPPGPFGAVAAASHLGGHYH
Particulars: protein: recombinant; tags: N-terminal GST; dsDNA, one strand shown. In a few lines: (§1)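 Binding signal is defined as a hexamer's read frequency for one factor over its frequency for the tag-only sample. To obtain reads, GST-fused human transcription factors were expressed in yeast, captured on glutathione beads, barcoded with DNA and pooled with that sample. Pools met 200 nmole of a 16-mer random double-stranded DNA library in Tris/NaCl/DTT/glycerol buffer for 30 min at room temperature before washing, 0.1% formaldehyde crosslinking, proximity ligation (BsaI/T4 ligase, 1 h, 37 °C), PCR and Illumina NextSeq500 sequencing.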

The target in the next experiment is ETV5 (Homo sapiens, UniProt P41161 1-510). Conditions: protein: recombinant; tags: N-terminal GST; dsDNA, one strand shown. In a few lines:
as §1

A further experiment concerns the target HSF1 (Homo sapiens, UniProt Q00613 1-529). Particulars: protein: recombinant; tags: N-terminal GST; chain copies: 3; dsDNA, one strand shown. Summed up:
as §1

The next experiment has as its target T2, SPIC (Homo sapiens, UniProt Q8N5J4 1-248).
T2 sequence: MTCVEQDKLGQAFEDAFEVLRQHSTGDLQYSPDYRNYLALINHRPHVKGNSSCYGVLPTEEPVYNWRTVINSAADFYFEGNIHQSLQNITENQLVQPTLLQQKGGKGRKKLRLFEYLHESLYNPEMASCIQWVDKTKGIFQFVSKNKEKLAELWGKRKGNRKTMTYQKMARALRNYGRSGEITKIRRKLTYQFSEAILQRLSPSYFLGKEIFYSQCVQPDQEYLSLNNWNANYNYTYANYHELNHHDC
Conditions: protein: recombinant; tags: N-terminal GST; dsDNA, one strand shown. In a few lines:
as §1

Another experiment concerns the target ELF4 (Homo sapiens, UniProt Q99607 1-663). Particulars: protein: recombinant; tags: N-terminal GST; dsDNA, one strand shown. In a few lines: as §1
A further experiment concerns the target T3, ELK4 (Homo sapiens, UniProt P28324-2 1-405).
T3 sequence: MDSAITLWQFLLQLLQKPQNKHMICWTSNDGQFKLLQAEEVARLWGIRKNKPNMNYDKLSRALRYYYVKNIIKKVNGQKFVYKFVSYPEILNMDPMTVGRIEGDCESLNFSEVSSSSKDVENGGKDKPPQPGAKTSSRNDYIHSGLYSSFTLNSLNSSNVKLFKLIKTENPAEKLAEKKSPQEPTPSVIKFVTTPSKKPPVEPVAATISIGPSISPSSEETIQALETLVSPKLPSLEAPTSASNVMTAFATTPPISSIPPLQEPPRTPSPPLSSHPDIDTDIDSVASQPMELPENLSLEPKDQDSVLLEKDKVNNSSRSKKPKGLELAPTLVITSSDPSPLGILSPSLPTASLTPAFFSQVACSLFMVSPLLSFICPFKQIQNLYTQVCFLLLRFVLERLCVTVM
Particulars: protein: recombinant; tags: N-terminal GST; dsDNA, one strand shown. Summed up: as §1

In a further experiment the target is T4, ETV2 (Homo sapiens, UniProt O00321 1-342).
T4 sequence: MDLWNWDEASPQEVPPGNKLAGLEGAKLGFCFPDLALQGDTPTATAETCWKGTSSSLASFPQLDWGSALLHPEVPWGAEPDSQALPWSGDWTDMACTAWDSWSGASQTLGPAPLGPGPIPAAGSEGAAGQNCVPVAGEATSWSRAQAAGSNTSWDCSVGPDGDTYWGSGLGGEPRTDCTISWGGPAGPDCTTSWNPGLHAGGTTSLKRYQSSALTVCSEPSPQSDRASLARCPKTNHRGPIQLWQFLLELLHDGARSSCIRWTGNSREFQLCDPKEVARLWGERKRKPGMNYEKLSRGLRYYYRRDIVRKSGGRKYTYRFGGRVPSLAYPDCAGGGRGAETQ
Particulars: protein: recombinant; tags: N-terminal GST; dsDNA, one strand shown. In a few lines:
as §1

The next experiment has as its target T5, ELF3 (Homo sapiens, UniProt P78545 1-371).
T5 sequence: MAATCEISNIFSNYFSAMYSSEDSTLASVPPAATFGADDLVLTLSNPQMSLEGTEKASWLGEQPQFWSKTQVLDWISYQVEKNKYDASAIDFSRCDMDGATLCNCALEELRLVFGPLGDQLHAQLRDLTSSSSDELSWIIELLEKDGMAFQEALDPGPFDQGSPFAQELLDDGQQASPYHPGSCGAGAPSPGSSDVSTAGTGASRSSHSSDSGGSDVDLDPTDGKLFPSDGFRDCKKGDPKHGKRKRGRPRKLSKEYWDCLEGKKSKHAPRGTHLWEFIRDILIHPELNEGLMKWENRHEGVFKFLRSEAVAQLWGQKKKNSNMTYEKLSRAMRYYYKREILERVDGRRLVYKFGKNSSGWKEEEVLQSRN
Conditions: protein: recombinant; tags: N-terminal GST; dsDNA, one strand shown. Summed up:
as §1

Another experiment has as its target CRX (Homo sapiens, UniProt O43186 1-299). Conditions: protein: recombinant; tags: N-terminal GST; dsDNA, one strand shown. Summed up:
as §1

For another experiment, the target named is ETV1 (Homo sapiens, UniProt P50549 1-477). Conditions: protein: recombinant; tags: N-terminal GST; dsDNA, one strand shown. In a few lines: as §1
The target in a further experiment is T6, ERF (Homo sapiens, UniProt P50548 1-548).
T6 sequence: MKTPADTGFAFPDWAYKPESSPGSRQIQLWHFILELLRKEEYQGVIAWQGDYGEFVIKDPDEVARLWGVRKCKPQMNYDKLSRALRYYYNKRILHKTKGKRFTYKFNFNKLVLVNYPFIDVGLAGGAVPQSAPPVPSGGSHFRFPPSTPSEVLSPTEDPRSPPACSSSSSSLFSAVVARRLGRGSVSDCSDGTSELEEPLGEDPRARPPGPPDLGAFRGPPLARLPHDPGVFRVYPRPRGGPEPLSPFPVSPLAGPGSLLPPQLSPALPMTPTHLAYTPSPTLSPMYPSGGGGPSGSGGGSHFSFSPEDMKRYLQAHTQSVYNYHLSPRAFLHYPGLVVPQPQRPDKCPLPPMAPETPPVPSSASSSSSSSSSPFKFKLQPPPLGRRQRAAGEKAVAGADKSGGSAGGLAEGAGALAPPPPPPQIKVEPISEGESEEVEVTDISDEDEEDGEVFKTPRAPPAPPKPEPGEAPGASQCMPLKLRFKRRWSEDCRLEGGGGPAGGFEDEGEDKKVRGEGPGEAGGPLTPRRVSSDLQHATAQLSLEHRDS
Conditions: protein: recombinant; tags: N-terminal GST; dsDNA, one strand shown. In a few lines: as §1

For the next experiment, the target named is T7, ETV3L (Homo sapiens, UniProt Q6ZN32 1-361).
T7 sequence: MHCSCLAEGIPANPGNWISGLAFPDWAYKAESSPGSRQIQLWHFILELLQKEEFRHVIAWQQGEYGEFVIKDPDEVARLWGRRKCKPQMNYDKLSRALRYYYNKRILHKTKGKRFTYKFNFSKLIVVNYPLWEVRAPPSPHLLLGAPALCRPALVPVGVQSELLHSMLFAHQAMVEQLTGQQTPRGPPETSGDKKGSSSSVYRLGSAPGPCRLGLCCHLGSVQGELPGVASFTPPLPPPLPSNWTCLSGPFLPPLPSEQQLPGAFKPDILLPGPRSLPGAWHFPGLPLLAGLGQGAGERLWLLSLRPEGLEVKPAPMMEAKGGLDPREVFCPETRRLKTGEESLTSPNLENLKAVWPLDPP
Conditions: protein: recombinant; tags: N-terminal GST; dsDNA, one strand shown. In a few lines: as §1

For the next experiment, the target named is T8, ETS2 (Homo sapiens, UniProt P15036 1-469).
T8 sequence: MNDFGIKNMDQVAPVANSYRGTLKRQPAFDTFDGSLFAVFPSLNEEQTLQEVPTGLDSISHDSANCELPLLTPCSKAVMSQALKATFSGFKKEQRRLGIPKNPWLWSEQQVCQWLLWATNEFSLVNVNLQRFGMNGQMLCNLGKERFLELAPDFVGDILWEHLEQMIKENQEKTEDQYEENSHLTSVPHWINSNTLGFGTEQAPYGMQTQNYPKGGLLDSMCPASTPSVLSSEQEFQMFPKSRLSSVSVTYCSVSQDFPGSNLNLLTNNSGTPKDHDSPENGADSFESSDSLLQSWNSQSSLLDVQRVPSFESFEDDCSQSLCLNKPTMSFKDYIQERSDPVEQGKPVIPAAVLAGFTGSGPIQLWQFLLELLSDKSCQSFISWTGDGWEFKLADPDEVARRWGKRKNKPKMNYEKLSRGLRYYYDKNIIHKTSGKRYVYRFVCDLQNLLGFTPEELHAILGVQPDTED
Conditions: protein: recombinant; tags: N-terminal GST; dsDNA, one strand shown. In a few lines:
as §1

A further experiment deals with T9, SPDEF (Homo sapiens, UniProt O95238 1-335).
T9 sequence: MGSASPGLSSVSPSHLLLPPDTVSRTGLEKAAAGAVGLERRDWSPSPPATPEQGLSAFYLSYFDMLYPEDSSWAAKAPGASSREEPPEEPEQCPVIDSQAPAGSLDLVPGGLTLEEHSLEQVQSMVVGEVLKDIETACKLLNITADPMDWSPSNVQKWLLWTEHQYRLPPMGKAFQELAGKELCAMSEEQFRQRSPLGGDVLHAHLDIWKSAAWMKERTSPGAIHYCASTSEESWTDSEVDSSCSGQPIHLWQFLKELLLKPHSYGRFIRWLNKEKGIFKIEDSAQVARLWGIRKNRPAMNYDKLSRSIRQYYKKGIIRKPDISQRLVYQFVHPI
Conditions: protein: recombinant; tags: N-terminal GST; dsDNA, one strand shown. Summed up:
as §1

The next experiment has as its target T10, ETV7 (Homo sapiens, UniProt Q9Y603 1-341).
T10 sequence: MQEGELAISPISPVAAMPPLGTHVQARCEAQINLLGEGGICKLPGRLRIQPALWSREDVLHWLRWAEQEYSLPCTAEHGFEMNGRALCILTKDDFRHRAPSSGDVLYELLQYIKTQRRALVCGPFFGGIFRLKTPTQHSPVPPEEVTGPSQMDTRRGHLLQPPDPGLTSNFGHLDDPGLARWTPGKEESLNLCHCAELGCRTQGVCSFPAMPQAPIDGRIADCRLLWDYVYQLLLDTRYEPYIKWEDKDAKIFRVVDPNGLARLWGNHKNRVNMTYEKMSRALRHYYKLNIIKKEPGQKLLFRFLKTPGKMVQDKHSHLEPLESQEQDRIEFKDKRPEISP
Conditions: protein: recombinant; tags: N-terminal GST; dsDNA, one strand shown. In a few lines: as §1

Another experiment has as its target T11, ELF5 (Homo sapiens, UniProt Q9UKW6-2 1-255).
T11 sequence: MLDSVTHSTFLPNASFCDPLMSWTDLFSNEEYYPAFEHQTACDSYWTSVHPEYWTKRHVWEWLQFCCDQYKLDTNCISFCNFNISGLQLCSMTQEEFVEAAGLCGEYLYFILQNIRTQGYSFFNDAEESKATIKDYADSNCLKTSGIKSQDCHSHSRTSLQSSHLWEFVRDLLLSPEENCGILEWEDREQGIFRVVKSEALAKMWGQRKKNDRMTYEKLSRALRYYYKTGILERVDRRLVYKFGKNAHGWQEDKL
Conditions: protein: recombinant; tags: N-terminal GST; dsDNA, one strand shown. Summed up:
as §1

The next experiment concerns the target T12, ETV3 (Homo sapiens, UniProt P41162-2 1-143).
T12 sequence: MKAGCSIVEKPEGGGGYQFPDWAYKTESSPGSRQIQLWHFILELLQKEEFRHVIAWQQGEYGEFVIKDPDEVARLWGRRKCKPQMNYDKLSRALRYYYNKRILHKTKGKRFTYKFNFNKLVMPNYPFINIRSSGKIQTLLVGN
Conditions: protein: recombinant; tags: N-terminal GST; dsDNA, one strand shown. In a few lines:
as §1

In the next experiment the target is ETV6 (Homo sapiens, UniProt P41212 1-452). Particulars: protein: recombinant; tags: N-terminal GST; dsDNA, one strand shown. Summed up:
as §1

HSF1, sequence (Q00613 whole entry): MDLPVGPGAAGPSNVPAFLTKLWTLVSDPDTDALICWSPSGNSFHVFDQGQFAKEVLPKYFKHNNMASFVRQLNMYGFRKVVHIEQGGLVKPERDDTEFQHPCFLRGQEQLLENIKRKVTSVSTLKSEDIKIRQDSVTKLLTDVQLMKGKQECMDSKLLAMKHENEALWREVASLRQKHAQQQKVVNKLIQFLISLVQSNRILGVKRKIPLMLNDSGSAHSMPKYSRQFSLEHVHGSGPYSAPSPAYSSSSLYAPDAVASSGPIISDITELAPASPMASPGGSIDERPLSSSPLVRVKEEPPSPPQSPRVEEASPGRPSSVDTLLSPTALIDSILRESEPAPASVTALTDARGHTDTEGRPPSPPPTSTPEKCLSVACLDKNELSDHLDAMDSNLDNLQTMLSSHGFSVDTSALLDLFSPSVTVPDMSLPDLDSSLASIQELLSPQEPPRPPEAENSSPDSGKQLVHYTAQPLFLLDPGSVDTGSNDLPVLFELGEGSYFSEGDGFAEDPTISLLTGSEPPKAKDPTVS
ETV5, sequence (P41161 whole entry): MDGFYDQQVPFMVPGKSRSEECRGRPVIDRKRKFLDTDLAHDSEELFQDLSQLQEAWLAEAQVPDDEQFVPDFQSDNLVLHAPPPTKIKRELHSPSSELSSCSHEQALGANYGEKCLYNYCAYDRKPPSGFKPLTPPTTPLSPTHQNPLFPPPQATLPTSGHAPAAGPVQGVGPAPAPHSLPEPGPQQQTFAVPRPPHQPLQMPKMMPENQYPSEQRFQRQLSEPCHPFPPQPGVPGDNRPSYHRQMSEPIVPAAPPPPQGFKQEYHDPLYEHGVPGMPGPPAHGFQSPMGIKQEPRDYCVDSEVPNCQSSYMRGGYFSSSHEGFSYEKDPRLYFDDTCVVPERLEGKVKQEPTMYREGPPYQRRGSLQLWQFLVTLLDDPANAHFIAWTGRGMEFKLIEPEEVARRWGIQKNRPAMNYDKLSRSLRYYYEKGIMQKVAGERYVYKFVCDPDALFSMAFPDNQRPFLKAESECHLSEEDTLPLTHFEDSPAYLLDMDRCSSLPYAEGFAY
ELF4, sequence (Q99607 whole entry): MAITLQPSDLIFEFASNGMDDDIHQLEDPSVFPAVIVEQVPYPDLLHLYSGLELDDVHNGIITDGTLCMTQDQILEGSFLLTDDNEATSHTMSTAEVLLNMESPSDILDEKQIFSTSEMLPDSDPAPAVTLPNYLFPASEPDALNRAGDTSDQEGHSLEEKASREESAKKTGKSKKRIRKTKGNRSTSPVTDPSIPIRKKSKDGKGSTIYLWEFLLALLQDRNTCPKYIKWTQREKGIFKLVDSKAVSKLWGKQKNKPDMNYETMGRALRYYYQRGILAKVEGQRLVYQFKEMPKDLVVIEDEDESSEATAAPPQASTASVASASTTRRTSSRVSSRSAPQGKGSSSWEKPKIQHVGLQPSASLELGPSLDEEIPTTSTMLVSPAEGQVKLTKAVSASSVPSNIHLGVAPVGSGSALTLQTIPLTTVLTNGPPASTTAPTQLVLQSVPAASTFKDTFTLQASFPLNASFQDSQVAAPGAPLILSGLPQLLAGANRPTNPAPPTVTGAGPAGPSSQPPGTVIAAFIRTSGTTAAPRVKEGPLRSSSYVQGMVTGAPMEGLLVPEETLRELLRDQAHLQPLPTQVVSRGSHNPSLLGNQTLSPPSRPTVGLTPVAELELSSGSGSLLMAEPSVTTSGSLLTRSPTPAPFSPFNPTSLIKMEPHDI
CRX, sequence (O43186 whole entry): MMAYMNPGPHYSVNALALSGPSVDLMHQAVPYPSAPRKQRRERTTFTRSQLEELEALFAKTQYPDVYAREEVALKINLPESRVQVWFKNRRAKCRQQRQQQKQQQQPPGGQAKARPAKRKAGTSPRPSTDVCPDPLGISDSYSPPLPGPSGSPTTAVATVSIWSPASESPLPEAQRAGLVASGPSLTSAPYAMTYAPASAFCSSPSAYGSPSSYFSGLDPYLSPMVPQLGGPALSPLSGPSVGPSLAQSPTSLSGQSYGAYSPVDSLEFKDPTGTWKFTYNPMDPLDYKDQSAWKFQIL
ETV6, sequence (P41212 whole entry): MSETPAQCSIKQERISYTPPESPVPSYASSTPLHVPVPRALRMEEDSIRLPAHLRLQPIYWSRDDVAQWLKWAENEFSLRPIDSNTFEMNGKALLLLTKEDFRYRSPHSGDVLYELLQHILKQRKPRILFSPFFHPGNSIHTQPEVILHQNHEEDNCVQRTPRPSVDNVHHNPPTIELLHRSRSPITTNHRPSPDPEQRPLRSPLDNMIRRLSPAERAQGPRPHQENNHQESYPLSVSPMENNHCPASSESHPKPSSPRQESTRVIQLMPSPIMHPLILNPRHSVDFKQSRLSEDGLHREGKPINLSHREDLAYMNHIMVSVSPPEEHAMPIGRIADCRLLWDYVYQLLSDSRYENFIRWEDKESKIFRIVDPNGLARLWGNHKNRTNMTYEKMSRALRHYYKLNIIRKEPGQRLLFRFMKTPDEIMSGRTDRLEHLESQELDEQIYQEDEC
ETV1, sequence (P50549 whole entry): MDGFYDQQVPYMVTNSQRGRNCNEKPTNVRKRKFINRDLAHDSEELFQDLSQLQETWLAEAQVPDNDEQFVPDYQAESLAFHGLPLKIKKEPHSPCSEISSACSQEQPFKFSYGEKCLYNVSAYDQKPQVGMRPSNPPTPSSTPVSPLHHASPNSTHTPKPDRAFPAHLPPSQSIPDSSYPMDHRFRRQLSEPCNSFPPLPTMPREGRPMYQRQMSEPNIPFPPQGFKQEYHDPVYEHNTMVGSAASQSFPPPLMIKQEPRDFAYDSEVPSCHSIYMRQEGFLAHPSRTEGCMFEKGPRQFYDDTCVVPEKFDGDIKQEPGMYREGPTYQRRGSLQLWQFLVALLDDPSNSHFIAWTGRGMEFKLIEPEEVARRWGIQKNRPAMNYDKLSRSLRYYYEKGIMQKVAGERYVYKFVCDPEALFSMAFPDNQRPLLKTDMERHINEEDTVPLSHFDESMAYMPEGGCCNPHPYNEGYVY

Take TAGTAC: the binding signal with FEV was 1.16 fold enrichment (6-mer frequency, TF over GST control); with ETV5 it was 1.14 fold enrichment (6-mer frequency, TF over GST control); with HSF1, 1.25 fold enrichment (6-mer frequency, TF over GST control); in the experiment with SPIC it was 1.27 fold enrichment (6-mer frequency, TF over GST control); in the experiment with ELF4 it was 1.15 fold enrichment (6-mer frequency, TF over GST control); in the experiment with ELK4 it was 1.16 fold enrichment (6-mer frequency, TF over GST control). Also, the binding signal in the experiment with ETV2 was 1.06 fold enrichment (6-mer frequency, TF over GST control); in the experiment with ELF3, 1.14 fold enrichment (6-mer frequency, TF over GST control); with CRX it was 1.29 fold enrichment (6-mer frequency, TF over GST control); in the experiment with ETV1 it was 1.14 fold enrichment (6-mer frequency, TF over GST control); with ERF, 1.13 fold enrichment (6-mer frequency, TF over GST control); with ETV3L, 1.1 fold enrichment (6-mer frequency, TF over GST control). Moreover, the binding signal is 1.17 fold enrichment (6-mer frequency, TF over GST control) in the experiment with ETS2; 1.14 fold enrichment (6-mer frequency, TF over GST control) with SPDEF; 1.17 fold enrichment (6-mer frequency, TF over GST control) with ETV7; 1.17 fold enrichment (6-mer frequency, TF over GST control) with ELF5; 1.27 fold enrichment (6-mer frequency, TF over GST control) with ETV3; 1.22 fold enrichment (6-mer frequency, TF over GST control) with ETV6.
